Drawing on paper PMC7862700, “An all-to-all approach to the identification of sequence-specific readers for epigenetic DNA modifications on cytosine”, this text covers binding signal for eight sequences.

Holding throughout (assay): DAPPL (digital affinity profiling via proximity ligation, sequencing); 10 mM Tris-HCl pH 7.5, 50 mM NaCl, 1 mM DTT, 4% glycerol, room temperature, 30 min; GST-TFs on glutathione beads, 16-mer random dsDNA library, 0.1% formaldehyde crosslink after washing; high values mean tight binding
Conditions in all cases: protein: recombinant; tags: N-terminal GST; dsDNA, one strand shown

The target of test [1] is T1, FLI1 (Homo sapiens, UniProt Q01543 1-452).
T1 sequence: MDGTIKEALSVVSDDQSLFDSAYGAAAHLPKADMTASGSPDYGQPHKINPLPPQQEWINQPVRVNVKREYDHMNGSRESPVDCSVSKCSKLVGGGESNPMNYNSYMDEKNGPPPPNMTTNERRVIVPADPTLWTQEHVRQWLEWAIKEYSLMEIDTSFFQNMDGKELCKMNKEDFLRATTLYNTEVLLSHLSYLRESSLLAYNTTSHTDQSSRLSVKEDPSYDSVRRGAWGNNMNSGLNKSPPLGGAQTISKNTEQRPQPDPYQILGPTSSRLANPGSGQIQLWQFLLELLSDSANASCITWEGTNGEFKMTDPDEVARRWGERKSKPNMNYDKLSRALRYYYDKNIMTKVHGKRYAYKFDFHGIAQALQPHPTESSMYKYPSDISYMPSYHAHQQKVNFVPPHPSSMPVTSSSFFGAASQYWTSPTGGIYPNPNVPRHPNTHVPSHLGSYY
A digest of the protocol: (§1)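 In yeast, human transcription factors were expressed with a GST fusion, then pulled down on glutathione beads and given DNA barcodes. Pooled with a tag-only sample, they were exposed to 200 nmole of a 16-mer random double-stranded DNA library (Tris/NaCl/DTT/glycerol buffer, room temperature, 30 min), washed, crosslinked with 0.1% formaldehyde, proximity-ligated using BsaI/T4 ligase for 1 h at 37 °C, PCR-amplified and read on an Illumina NextSeq500. Each hexamer's frequency of reads for a factor, divided by the matching frequency for the tag-only sample, gives the binding signal.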

For test [2], the target named is T2, ELK1 (Homo sapiens, UniProt P19419 1-428).
T2 sequence: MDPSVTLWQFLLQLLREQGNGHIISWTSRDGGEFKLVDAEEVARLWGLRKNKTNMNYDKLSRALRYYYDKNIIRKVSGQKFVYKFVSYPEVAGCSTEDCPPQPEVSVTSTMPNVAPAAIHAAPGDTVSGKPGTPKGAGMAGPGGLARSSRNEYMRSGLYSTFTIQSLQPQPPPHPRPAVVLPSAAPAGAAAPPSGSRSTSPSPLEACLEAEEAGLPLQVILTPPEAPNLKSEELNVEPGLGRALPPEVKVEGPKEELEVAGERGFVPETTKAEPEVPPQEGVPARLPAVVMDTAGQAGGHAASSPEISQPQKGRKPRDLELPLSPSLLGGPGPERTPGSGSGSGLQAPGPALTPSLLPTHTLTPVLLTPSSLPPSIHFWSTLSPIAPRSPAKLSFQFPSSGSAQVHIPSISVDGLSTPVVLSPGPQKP
A digest of the protocol: as §1

In test [3] the target is T3, GABPA (Homo sapiens, UniProt Q06546 1-454).
T3 sequence: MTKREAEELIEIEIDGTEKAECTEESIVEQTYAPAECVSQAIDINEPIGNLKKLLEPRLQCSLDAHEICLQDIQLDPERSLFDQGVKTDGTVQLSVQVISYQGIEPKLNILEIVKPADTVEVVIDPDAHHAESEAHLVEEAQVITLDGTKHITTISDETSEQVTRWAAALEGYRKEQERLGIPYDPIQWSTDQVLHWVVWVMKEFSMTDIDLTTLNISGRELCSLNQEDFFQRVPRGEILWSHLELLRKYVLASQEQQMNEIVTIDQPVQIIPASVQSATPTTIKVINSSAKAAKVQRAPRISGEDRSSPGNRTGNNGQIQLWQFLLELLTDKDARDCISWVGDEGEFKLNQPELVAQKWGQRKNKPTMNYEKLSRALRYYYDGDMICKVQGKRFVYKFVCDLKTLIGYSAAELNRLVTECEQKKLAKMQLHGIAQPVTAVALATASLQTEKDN
The method, boiled down:
as §1

In test [4] the target is T4, ERG (Homo sapiens, UniProt P11308 1-479).
T4 sequence: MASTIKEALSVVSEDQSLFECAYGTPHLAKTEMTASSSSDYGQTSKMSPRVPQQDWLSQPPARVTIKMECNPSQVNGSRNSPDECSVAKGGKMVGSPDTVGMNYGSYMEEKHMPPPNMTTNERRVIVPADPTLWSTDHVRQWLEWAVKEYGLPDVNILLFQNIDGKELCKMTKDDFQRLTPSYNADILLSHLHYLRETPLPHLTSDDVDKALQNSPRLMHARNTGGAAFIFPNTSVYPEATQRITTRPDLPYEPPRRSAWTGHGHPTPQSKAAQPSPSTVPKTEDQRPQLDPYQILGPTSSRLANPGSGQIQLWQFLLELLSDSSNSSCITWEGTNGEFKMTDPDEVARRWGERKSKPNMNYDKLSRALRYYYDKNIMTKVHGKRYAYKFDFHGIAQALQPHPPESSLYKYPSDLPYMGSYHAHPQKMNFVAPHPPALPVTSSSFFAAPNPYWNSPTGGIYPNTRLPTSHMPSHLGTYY
The method, boiled down:
as §1

For test [5], the target named is ELF1 (Homo sapiens, UniProt P32519 1-619). The method, boiled down: as §1
ELF1, sequence (P32519 whole entry): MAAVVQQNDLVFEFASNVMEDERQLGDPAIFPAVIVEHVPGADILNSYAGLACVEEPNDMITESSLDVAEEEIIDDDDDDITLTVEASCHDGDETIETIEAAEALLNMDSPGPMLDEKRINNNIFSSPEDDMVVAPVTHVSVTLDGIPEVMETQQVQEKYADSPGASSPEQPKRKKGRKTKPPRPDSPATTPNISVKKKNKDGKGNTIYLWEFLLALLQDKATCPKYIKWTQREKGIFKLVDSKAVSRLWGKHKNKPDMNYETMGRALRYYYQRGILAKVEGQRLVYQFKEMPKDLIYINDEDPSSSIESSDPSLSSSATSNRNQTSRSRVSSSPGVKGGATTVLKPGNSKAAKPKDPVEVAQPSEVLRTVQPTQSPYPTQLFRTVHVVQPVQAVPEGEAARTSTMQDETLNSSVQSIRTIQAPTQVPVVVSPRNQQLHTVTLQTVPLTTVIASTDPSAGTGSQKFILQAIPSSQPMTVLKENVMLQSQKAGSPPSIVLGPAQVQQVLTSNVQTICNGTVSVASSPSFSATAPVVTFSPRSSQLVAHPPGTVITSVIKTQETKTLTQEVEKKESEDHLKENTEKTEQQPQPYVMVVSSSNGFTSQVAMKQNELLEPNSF
Test [6] deals with T5, EHF (Homo sapiens, UniProt Q9NZC4 1-300).
T5 sequence: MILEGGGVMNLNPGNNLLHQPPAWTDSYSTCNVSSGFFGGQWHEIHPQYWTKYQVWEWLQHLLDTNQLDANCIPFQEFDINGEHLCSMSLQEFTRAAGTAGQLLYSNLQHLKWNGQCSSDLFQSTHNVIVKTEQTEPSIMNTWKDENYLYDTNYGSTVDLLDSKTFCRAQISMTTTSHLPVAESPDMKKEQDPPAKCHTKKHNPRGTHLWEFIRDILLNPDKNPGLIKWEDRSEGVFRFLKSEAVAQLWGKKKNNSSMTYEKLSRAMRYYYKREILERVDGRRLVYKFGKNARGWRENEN
The method, boiled down: as §1

The target in test [7] is SPI1 (Homo sapiens, UniProt P17947 1-270). A digest of the protocol: as §1
The target of test [8] is SPIB (Homo sapiens, UniProt Q01892 1-262). A digest of the protocol:
as §1

In test [9] the target is T6, ELK3 (Homo sapiens, UniProt P41970 1-407).
T6 sequence: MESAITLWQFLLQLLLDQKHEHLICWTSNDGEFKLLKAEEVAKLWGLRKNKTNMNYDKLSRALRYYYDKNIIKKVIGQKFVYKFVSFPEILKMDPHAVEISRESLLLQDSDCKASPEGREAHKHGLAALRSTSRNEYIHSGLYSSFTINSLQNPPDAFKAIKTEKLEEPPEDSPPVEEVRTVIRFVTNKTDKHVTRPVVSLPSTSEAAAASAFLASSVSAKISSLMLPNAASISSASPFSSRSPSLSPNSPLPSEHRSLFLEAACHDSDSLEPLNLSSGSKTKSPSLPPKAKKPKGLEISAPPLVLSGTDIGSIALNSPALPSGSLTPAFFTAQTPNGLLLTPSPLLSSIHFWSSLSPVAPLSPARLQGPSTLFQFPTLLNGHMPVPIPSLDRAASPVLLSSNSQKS
The method, boiled down:
as §1

SPIB, sequence (Q01892 whole entry): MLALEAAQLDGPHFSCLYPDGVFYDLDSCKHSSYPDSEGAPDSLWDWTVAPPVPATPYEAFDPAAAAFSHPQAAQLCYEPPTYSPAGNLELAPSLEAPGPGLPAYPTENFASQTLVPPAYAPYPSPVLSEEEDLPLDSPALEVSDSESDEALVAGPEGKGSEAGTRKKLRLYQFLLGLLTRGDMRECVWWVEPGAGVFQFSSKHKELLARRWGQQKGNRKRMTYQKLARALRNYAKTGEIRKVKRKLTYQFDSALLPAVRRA

On to CCTCTA, for which the binding signal in test [1] was 1.24 fold enrichment (6-mer frequency, TF over GST control); in test [2], 1.48 fold enrichment (6-mer frequency, TF over GST control); in test [3], 1.39 fold enrichment (6-mer frequency, TF over GST control); in [4], 1.32 fold enrichment (6-mer frequency, TF over GST control); in [5], 1.42 fold enrichment (6-mer frequency, TF over GST control); in test [6], 1.31 fold enrichment (6-mer frequency, TF over GST control). The binding signal was 1.33 fold enrichment (6-mer frequency, TF over GST control) in test [7]; 1.38 fold enrichment (6-mer frequency, TF over GST control) in test [8]; 1.32 fold enrichment (6-mer frequency, TF over GST control) in test [9].

Consider TAGCTC, for which the binding signal in test [1] was 1.17 fold enrichment (6-mer frequency, TF over GST control); in [2], 1.13 fold enrichment (6-mer frequency, TF over GST control); in test [3] it was 1.2 fold enrichment (6-mer frequency, TF over GST control); in test [4], 1.11 fold enrichment (6-mer frequency, TF over GST control); in test [5], 1.18 fold enrichment (6-mer frequency, TF over GST control); in test [6] it was 1.25 fold enrichment (6-mer frequency, TF over GST control). Moreover, the binding signal is 1.21 fold enrichment (6-mer frequency, TF over GST control) in test [7]; 1.05 fold enrichment (6-mer frequency, TF over GST control) in [8]; 1.28 fold enrichment (6-mer frequency, TF over GST control) in test [9].

As to AGTGCT, the binding signal in [1] is 1.47 fold enrichment (6-mer frequency, TF over GST control); in [2], 1.36 fold enrichment (6-mer frequency, TF over GST control); in test [3], 1.29 fold enrichment (6-mer frequency, TF over GST control); in test [4], 1.37 fold enrichment (6-mer frequency, TF over GST control); in test [5] it was 1.4 fold enrichment (6-mer frequency, TF over GST control); in test [6], 1.4 fold enrichment (6-mer frequency, TF over GST control). Besides, the binding signal in [7] was 1.91 fold enrichment (6-mer frequency, TF over GST control); in [8], 1.53 fold enrichment (6-mer frequency, TF over GST control); in test [9], 1.59 fold enrichment (6-mer frequency, TF over GST control).

In the case of CCGAAT, the binding signal in test [1] is 1.23 fold enrichment (6-mer frequency, TF over GST control); in [2], 1.1 fold enrichment (6-mer frequency, TF over GST control); in test [3], 1.25 fold enrichment (6-mer frequency, TF over GST control); in [4], 1.07 fold enrichment (6-mer frequency, TF over GST control); in test [5] it was 1.22 fold enrichment (6-mer frequency, TF over GST control); in test [6], 1.24 fold enrichment (6-mer frequency, TF over GST control). Besides, the binding signal in test [7] is 1.2 fold enrichment (6-mer frequency, TF over GST control); in [8] it was 1.22 fold enrichment (6-mer frequency, TF over GST control); in test [9] it was 1.14 fold enrichment (6-mer frequency, TF over GST control).

Regarding ACGAAT, the binding signal is 1.12 fold enrichment (6-mer frequency, TF over GST control) in [1]; 1.1 fold enrichment (6-mer frequency, TF over GST control) in test [2]; 1.22 fold enrichment (6-mer frequency, TF over GST control) in test [3]; 1.07 fold enrichment (6-mer frequency, TF over GST control) in [4]; 1.15 fold enrichment (6-mer frequency, TF over GST control) in test [5]; 1.13 fold enrichment (6-mer frequency, TF over GST control) in test [6]. For the same sequence, the binding signal was 1.13 fold enrichment (6-mer frequency, TF over GST control) in test [7]; 1.15 fold enrichment (6-mer frequency, TF over GST control) in test [8]; 1.13 fold enrichment (6-mer frequency, TF over GST control) in [9].

Consider CGCCTT, for which the binding signal in [1] is 1.45 fold enrichment (6-mer frequency, TF over GST control); in test [2], 1.43 fold enrichment (6-mer frequency, TF over GST control); in test [3] it was 1.45 fold enrichment (6-mer frequency, TF over GST control); in test [4], 1.44 fold enrichment (6-mer frequency, TF over GST control); in test [5], 1.44 fold enrichment (6-mer frequency, TF over GST control); in [6] it was 1.34 fold enrichment (6-mer frequency, TF over GST control). Also, the binding signal is 1.35 fold enrichment (6-mer frequency, TF over GST control) in [7]; 1.43 fold enrichment (6-mer frequency, TF over GST control) in [8]; 1.46 fold enrichment (6-mer frequency, TF over GST control) in test [9].

Take TAATAC: the binding signal in [1] was 1.11 fold enrichment (6-mer frequency, TF over GST control); in test [2] it was 1.07 fold enrichment (6-mer frequency, TF over GST control); in test [3], 1.04 fold enrichment (6-mer frequency, TF over GST control); in test [4] it was 1.09 fold enrichment (6-mer frequency, TF over GST control); in test [5], 1.13 fold enrichment (6-mer frequency, TF over GST control); in [6], 1.13 fold enrichment (6-mer frequency, TF over GST control). Also, the binding signal is 1.05 fold enrichment (6-mer frequency, TF over GST control) in [7]; 1.06 fold enrichment (6-mer frequency, TF over GST control) in test [8]; 1.04 fold enrichment (6-mer frequency, TF over GST control) in test [9].

In the case of TACTTT, the binding signal in test [1] is 1.32 fold enrichment (6-mer frequency, TF over GST control); in test [2], 1.48 fold enrichment (6-mer frequency, TF over GST control); in [3], 1.41 fold enrichment (6-mer frequency, TF over GST control); in test [4], 1.29 fold enrichment (6-mer frequency, TF over GST control); in test [5], 1.34 fold enrichment (6-mer frequency, TF over GST control); in [6], 1.39 fold enrichment (6-mer frequency, TF over GST control). For the same sequence, the binding signal in [7] is 1.25 fold enrichment (6-mer frequency, TF over GST control); in [8], 1.36 fold enrichment (6-mer frequency, TF over GST control); in test [9], 1.11 fold enrichment (6-mer frequency, TF over GST control).
